Assay outcomes (PubChem BioAssay)
Sampled rows, rich in hits. Any-hit rate of the full collection: about 2.3%.
CHRM1 antagonist = antagonists of human M1 muscarinic receptor; CHO-K1 hM1, Fluo-8 calcium fluorescence, ACh EC80 antagonist; inhibition, % at 3 µM; 360,000 compounds, 1.3% hits; AID 588852;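 active = percent inhibition above its own plate's cutoff, namely the mean of that plate's compound wells plus 3 SD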;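 also: peak over basal fluorescence ratio during 140 s after agonist addition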
Target sequence (P11229 whole entry, looked up): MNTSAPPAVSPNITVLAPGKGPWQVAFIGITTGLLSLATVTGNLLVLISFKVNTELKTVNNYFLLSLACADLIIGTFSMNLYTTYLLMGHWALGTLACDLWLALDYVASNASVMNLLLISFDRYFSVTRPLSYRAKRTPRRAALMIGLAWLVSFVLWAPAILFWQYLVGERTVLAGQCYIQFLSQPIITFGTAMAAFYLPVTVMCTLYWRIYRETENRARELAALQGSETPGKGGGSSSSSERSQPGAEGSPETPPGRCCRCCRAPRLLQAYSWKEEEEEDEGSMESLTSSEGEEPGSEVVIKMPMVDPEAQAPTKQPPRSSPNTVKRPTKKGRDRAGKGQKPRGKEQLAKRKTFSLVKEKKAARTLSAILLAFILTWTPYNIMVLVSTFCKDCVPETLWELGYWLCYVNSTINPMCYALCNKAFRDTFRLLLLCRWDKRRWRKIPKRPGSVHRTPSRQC
CHRM1 agonist = agonists of human M1 muscarinic receptor; 360,000 compounds, 0.33% hits; CHO-K1 hM1, Fluo-8 calcium fluorescence, agonist mode; 0% DMSO, 100% acetylcholine EC100; AID 588814; activation, % at 3 µM; P11229;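 active = activation above the run's mean compound activation plus 3 SD, cut at about 16% in these data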;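 also: peak over basal fluorescence ratio within a 140 s kinetic read after compound addition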
CHO-K1 Ca antag = counter-screen for M1 antagonists: effect in parental CHO-K1 cells; ATP-induced calcium, Fluo-8 fluorescence; inhibition, % at 3 µM; 360,000 compounds, 0.6% hits;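 active = inhibition above a per-plate cutoff, the plate's mean sample inhibition plus 3 SD, cut at about 24% in these data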
CHRM1 PAM = positive allosteric modulators of human M1 muscarinic receptor. 360,000 compounds, 0.088% hits. AID 588819. activation, % at 3 µM. CHO-K1 hM1, Fluo-8 calcium fluorescence, ACh EC20; 0% = ACh EC20, 100% = maximal ACh; in the data active = activation above about 19%, passing the limit was not always enough
CHO-K1 Ca PAM = nonselective activator or artifact in parental CHO-K1 calcium assay; 360,000 compounds, 0.02% hits; activation, % at 3 µM; ATP EC20, Fluo-8 calcium fluorescence; 0% at ATP EC20, 100% at ATP max; AID 602247;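 active = activation above the run cutoff, the mean activation of all test compounds plus 3 SD, cut at about 40% in these data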;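 also: peak over basal fluorescence ratio in a 140 s read after ATP addition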
M1 ag parental = M1 agonist counterscreen hit in parental CHO-K1 cells; activation, % at 3 µM; 360,000 compounds, 0.48% hits; Fluo-8 calcium fluorescence; scaled to maximal ATP response, vehicle zero; AID 602248; in the data active = activation above about 15%;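 also: untransfected CHO-K1 host cells lacking M1 receptor as counterscreen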
Each line names hits and unclear results; the compound was inactive in the other large screens; ! = repeats disagree.

COc1ccccc1N1CCN(Cc2cn[nH]c2-c2ccc(F)cc2)CC1	CHRM1 agonist 44, M1 ag parental 19
CCOC(=O)CC1C(=O)NCCN1C(=O)c1cccc(OC)c1 (stereo not given)	CHRM1 antagonist 28
C=CCn1c(SCCN2CCCCC2)nc2c1c(=O)[nH]c(=O)n2C	CHRM1 antagonist 28.4
O=[N+]([O-])c1ccc(N=Nc2c(Cl)cc(O)cc2Cl)cc1	CHRM1 antagonist 32, CHO-K1 Ca antag 40, M1 ag parental 17
CCCOc1ccc(/C=N/NC(=O)c2ccc3c(c2)OCO3)c(OCCC)c1	CHRM1 PAM 32
Cc1csc2c(N3CCN(C(=S)Nc4ccc(F)cc4F)CC3)ncnc12	CHRM1 agonist 23, M1 ag parental 23
Cc1ccc2c3c(cccc13)-c1ccccc1C2=O	none
CCOC(=O)C1=C(NC(=S)NC(=O)c2ccccc2)c2ccccc2CC1C(C)C (stereo not given)	none
CC(=O)c1c(C)[nH]c(C(=O)COC(=O)C2CC2)c1C	none
CCOc1cc(/C=C2/C(=N)N3OC(C)=CC3=NC2=O)ccc1OCCOc1ccccc1	none
COc1ccccc1N(C)S(=O)(=O)c1ccc(C(=O)N2CCCc3ccccc32)cc1	M1 ag parental 16
CNc1ccc2ncc(-c3cccc(C(=O)N(C)C)c3)n2n1	none
O=C(c1cn(Cc2ccccc2)nc1-c1ccccc1)N1CCN(c2ccccn2)CC1	none
COc1ccc(Cl)cc1C(=O)CSc1nnnn1C1CCCCC1	CHRM1 antagonist 26.9
O=C(Nc1ccccc1Cl)N1CCCN(c2nc(-c3ccccc3)ns2)CC1	none
COc1cccc2cc(C(=O)NCCc3c[nH]c4ccccc34)c(=O)oc12	none
COC(=O)[C@@]1(Sc2ccc(C)cc2)CC(=O)N(c2ccccc2)[C@@H]1c1ccccc1	none (no result: CHRM1 antagonist, CHRM1 agonist, CHRM1 PAM)
COc1ccc(NS(=O)(=O)c2cccc(C(=O)N3CCN(C/C=C/c4ccccc4)CC3)c2)cc1	none
COc1cccc(CN(C)C(=O)c2cc(COc3ccc(-n4cncn4)cc3)on2)c1	M1 ag parental 16
CCOC(=O)CNC(=O)N1CCCC(C(=O)c2ccc3c(c2)OCO3)C1 (stereo not given)	none
CC1CCN(CCc2nc3cc(NC(=O)C(C)C)ccc3n2C)CC1	CHRM1 antagonist 88
O=C1c2ccccc2[C@@H]2C[C@@H](O)[C@H](Nc3cccc4ccccc34)CCN12	CHRM1 antagonist 25
COc1cccc(-c2ccc(SCC(=O)NC3CCCCC3)nn2)c1	none
c1ccc(CNc2nc(NCc3ccccc3)c3sccc3n2)cc1	CHRM1 antagonist 56, CHRM1 agonist 32, M1 ag parental 28
Cc1ccccc1-c1cc(C(=O)Nc2sc(C(=O)OC(C)C)c(C)c2C#N)c2ccccc2n1	CHRM1 antagonist 30.8, CHO-K1 Ca antag 35.0
Cc1cc(NCc2ccccc2)n2ncc(-c3ccccc3)c2n1	CHRM1 antagonist 39
Cc1cc(OC(=O)c2c(C)cc(OC(=O)c3c(C)cc(O)cc3O)cc2O)cc(O)c1C(=O)O	none
COc1cccc(NC(=O)Nc2nc(SC)ns2)c1	none
CN(C)c1ccc(N2C(=NC(=O)CCC3CCCC3)SC3CS(=O)(=O)CC32)cc1 (stereo not given)	none
Cc1nc(SCCc2nc3ccccc3[nH]2)c2oc3ccccc3c2n1	none
COc1cccc(-c2nn(C)c3sc(C(=O)N4CCN(c5ccccn5)CC4)cc23)c1	CHRM1 antagonist 22.0
CCN(CC)Cc1cc(Oc2ccc(O)c(CN(CC)CC)c2)ccc1O	CHRM1 antagonist 35
O=C(NCCCN1CCOCC1)c1c(-c2ccccc2)oc2c1C(OCCCCCO)CCC2 (stereo not given)	none (no result: CHRM1 antagonist, CHRM1 agonist, CHRM1 PAM)
CC1CC(=O)C2=C(C1)Nc1ncnn1C2c1ccccc1 (stereo not given)	CHO-K1 Ca antag 28.0
COCCCNC(=O)C1c2ccccc2Oc2ccccc21	none
CCCn1cc(CN2CCCC(C(=O)c3ccc4c(c3)OCO4)C2)c(C)n1 (stereo not given)	CHRM1 antagonist 65
O=C(CNS(=O)(=O)c1c(Cl)cccc1Cl)OCC(=O)N1CCN(c2ccccc2)CC1	CHO-K1 Ca antag 26
CC(OC(=O)[C@@H](NS(=O)(=O)c1ccccc1)C(C)C)C(=O)c1c(N)n(C)c(=O)n(C)c1=O (stereo not given in full)	none
CCn1c(SCC(=O)Nc2ccc3c(c2)OCO3)nc2c(c1=O)SC(C)C2 (stereo not given)	none
N#Cc1c(-c2ccccc2)cc2nc3ccccc3n2c1N	none
Cc1cccc(N2CCN(C(=O)C3CCN(S(=O)(=O)c4cccc5nsnc45)CC3)CC2C)c1 (stereo not given)	CHRM1 antagonist 25
Oc1ccc(-c2cnc3c(Nc4cccc(OC(F)(F)C(F)F)c4)nccn23)cc1	none
COc1ccccc1C(CNC(=O)COc1cc(C)ccc1Cl)N1CCCC1 (stereo not given)	CHRM1 antagonist 62
C/C(=N\N1C(=O)CSC1=S)c1ccc(Br)cc1	M1 ag parental 19
CCC(C)NC(=O)[C@@H]1CSC2c3ccccc3C(=O)N21 (stereo not given in full)	none
Cc1ccccc1N(C(=O)c1snc(C(N)=O)c1N)C(C(=O)NCc1ccccc1)c1ccc(O)cc1 (stereo not given)	none
CC[N+](CC)(CC)CCOc1ccc(/C=C/c2ccccc2)cc1	CHRM1 antagonist 95
Cc1nc2nc(SCC(=O)NCCCN3CCCC3)nn2c(C)c1Cc1ccccc1Cl	CHRM1 antagonist 81.2
COc1ccc(C2CC(=O)C=C(O)C2)cc1 (stereo not given)	none
Nc1ccc2nc3c(=O)n(CCc4ccccc4)c(=O)[nH]c3nc2c1	CHRM1 agonist 53, M1 ag parental 53
CC1CN(CCc2ccccc2)c2nc3c(c(=O)n(CC(N)=O)c(=O)n3C)n2C1 (stereo not given)	none
CCN(CC)c1ccc(NC(=O)CSc2nc3ccccc3c(=O)n2-c2cc(S(=O)(=O)N(C)C)ccc2C)cc1	CHO-K1 Ca antag 24
Cc1nc(N)nc(N)c1-c1ccc(Cl)c(Cl)c1	CHRM1 antagonist 46
N#Cc1cn(CCOC(=O)c2cccc(C(F)(F)F)c2)c(=O)[nH]c1=O	CHO-K1 Ca antag 37
COc1cn(-c2ccccc2)nc1C(=O)NCc1ccc(C)cc1	none
O=C(c1cc2ccccc2o1)N1CCN(c2cccc(Cl)c2)CC1	none
O=C(CC1Nc2ccccc2NC1=O)Nc1ccc2c(c1)OCO2 (stereo not given)	CHO-K1 Ca antag 28.1
Cc1ccc2c(c1)CO[C@]21O[C@H](CCO)C[C@H](O)[C@H]1O	none
COc1ccc(S(=O)(=O)Nc2cccc(-c3ccc4nncn4n3)c2)c(OC)c1	none
CC1(C)[C@H]2CC=C(CN3CCC(N4CCC(C(=O)N5CCCC5)CC4)CC3)[C@@H]1C2	CHRM1 antagonist 62
OCCCCCNc1ncnc2ccccc12	M1 ag parental 15
CC(C)CN(C(=O)c1ccc(-n2cncn2)c([N+](=O)[O-])c1)C1CCS(=O)(=O)C1 (stereo not given)	none
